Assay outcomes from PubChem.
This is a sample that favours compounds with a hit; in the whole collection about 18% have one here.
DT40 TDP1 CPT = DT40-hTDP1 cell growth loss with CPT. Potency, µM (doses to about 46.2 µM), actives largely listed as inhibitors. chicken DT40 Tdp1-/-;hTDP1 cells + 20 nM CPT, ATP luminescence, 48 h. hit rate 12% among 420,000; further: nearly all actives have a fitted effect of over 55% in size
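Chicken DT40 Tdp1-/- cells complemented with human TDP1, 400 cells/well, exposed to compounds plus 20 nM camptothecin for at least 48 h at 37 C; viability read as ATP content by CellTiter-Glo luminescence.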
GCN5L2 inh = GCN5L2 (KAT2A) acetyltransferase inhibition. GCN5L2 HAT assay, ThioGlo1 CoA-SH fluorescence. Potency, µM (series often up to 58.9 µM), usual class: inhibitors. hit rate 0.21% among 390,000
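Compounds, pin-transferred from DMSO stocks, meet 20nM GCN5L2 for 15 min before the reaction begins with H3(1-25) peptide (75uM) and acetyl-CoA (70uM). Thiol-reactive ThioGlo1 reports CoA release over 20 min at room temperature.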
PLK1 PBD inh = inhibitors of human PLK1 polo-box domain binding; Plk1 PBD binding of FITC phosphopeptide, fluorescence polarization; Potency, µM, actives largely listed as inhibitors; hit rate 2.8% among 360,000; AID 720504; further: series mostly up to about 57 µM; nearly all actives have a fitted effect of over 65% in size
Target sequence (P53350 whole entry, looked up, the tested form may be a part): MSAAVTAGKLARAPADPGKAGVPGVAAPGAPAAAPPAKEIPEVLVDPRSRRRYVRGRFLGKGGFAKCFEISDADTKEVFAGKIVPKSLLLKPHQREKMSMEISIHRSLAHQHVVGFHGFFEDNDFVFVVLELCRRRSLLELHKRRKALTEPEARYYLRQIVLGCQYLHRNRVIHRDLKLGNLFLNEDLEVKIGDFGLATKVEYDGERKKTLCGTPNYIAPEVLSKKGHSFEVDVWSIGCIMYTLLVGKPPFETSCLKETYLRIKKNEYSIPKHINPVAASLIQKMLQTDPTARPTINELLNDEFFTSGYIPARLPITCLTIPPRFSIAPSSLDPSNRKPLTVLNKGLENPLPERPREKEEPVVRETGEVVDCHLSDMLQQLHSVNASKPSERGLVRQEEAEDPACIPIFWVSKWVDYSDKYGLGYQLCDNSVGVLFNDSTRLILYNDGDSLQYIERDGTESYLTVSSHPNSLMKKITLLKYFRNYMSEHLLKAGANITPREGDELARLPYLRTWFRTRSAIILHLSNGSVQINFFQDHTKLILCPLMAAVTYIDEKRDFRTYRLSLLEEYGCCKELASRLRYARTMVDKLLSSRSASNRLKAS
TDP1 block = TDP1 (human) enzyme inhibition; Q9NUW8; recombinant TDP1, AlphaScreen DNA substrate cleavage; Potency, µM (doses to about 130 µM), most hits filed as inhibitors; hit rate 0.28% among 350,000; AID 485290; further: nearly all actives have a fitted effect of over 40% in size
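Recombinant human Tdp1 (E. coli-expressed, 1 nM final) preincubated with compounds 15 min at room temperature, then 5'-biotin/3'-phosphotyrosine-FITC DNA substrate (15 nM final) added for 5 min. AlphaScreen beads (10 ug/ml final) added 10 min; cleavage lowers signal.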
DT40 TDP1 no CPT = qHTS for Inhibitors of human tyrosyl-DNA phosphodiesterase 1 (TDP1): qHTS in cells in absence of CPT; DT40 Tdp1-/- hTDP1 cells, no CPT, ATP luminescence, 48 h; hit rate 15% among 420,000; Potency, µM (highest dose often 46.2 µM), most hits filed as inhibitors; further: nearly all actives have a fitted effect of over 55% in size
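Stably hTDP1-transfected Tdp1-null chicken DT40 cells were treated with library compounds minus camptothecin and grown for at least 48 hr at 37 °C, after which cellular ATP was quantified by luminescence.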
VDR inhibitor = blocks the human vitamin D receptor. P11473. VDR-SRC2-3 peptide fluorescence polarization, 2 h. Potency, µM, usual class: inhibitors. hit rate 0.93% among 400,000. AID 504847
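VDR–SRC2-3 interaction, FP format. Cmpds 23 nl via pintool, brief spin, 2 h ambient incubation.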
A number is an active result; n = inactive; u = inconclusive; x = no result shown; ! = not active in a repeat; [ ] = dose if it differs, or a comment. The call rests on the fitted dose curve; in most records, active means well fitted curve in the direction sought with a large enough effect; inconclusive means small, poorly fitted or top-dose-only effect, or another doubt; inactive means no such curve, though single readings can be large; an effect the other way counts as inactive or inconclusive.

SMILES	DT40 TDP1 CPT	GCN5L2 inh	PLK1 PBD inh	TDP1 block	DT40 TDP1 no CPT	VDR inhibitor
CCC(Cc1ccccc1)NS(=O)(=O)c1c(C)nc2sccn2c1=O (stereo unspecified)	n	n	n	x	n	n
O=C(CC1Oc2ccccc2NC1=O)NCc1ccccc1 (stereo unspecified)	u	n	21µM	n	n	u
Cn1c(CO)nc2cc(N)ccc21	u	n	n	n	n	n
O=C(CCS(=O)(=O)c1cc(Br)cc2c1N(C(=O)C1CC1)CC2)N1CCN(c2ccc(F)cc2)CC1	u	n	x	n	u	n
COc1ccc(-c2ccc(N(C)C)cc2)cc1[C@H]1[C@H]2C=CC[C@@H](C)[C@@H]2C(=O)N1Cc1ccccc1	12µM	n	n	n	8.2µM	n
CC(=O)c1cccc(NC(=O)C2CCN(C(=O)c3cnn(-c4ccccc4)c3-n3cccc3)CC2)c1	u	n	x	n	u	n
COc1cccc(N2CCN(C(=O)c3cccc(-n4c(C)nc5cccnc54)c3)CC2)c1	11.6µM	n	x	n	16.4µM	n
C[C@H](N)CCCP(=O)(O)O	n	n	x	u	n	n
N#Cc1ccc(-c2ccc(OCC(=O)Nc3cccnc3)cc2)cc1	u	n	n	n	u	n
Cc1ccc(-c2nc(Nc3ccc(O)cc3)c3ccccc3n2)cc1	u	n	n	x	21µM	n
CCCCC(c1nnnn1CC1CCCO1)N1CCN(c2cccc(C)c2C)CC1 (stereo unspecified)	u	n	n	n	16.4µM	n
O=C(CSc1ncnc2sc3c(c12)CCCC3)c1ccccc1	29.1µM	n	n	u	u	n
O=C(c1ccc2c(c1)N(Cc1ccc(F)cc1)C(=O)c1ccccc1S2(=O)=O)N1CCCC1	23µM	n	x	n	16µM	n
CC1CC(=O)Nc2ccccc2N1C(=O)CSc1nnnn1C(C)C (stereo unspecified)	n	n	n	n	n	u
CCN(C(=O)CSc1ncc2c(n1)-c1cc(Cl)ccc1N(Cc1ccccc1)S2(=O)=O)c1cccc(C)c1	u	n	x	n	16µM	n
Cc1ccc(S(=O)(=O)c2c(C)nn(C(C)(C)C)c2OC(=O)CC(C)C)cc1	n	n	n	n	u	n
Cc1ccc2c(c1)N(C(=O)CSc1nncn1C)C(C)(C)c1ssc(=S)c1-2	26µM	n	n	n	u	n
COc1ccc([N+](=O)[O-])c(OC)c1C(=O)NC(=O)Nc1c(F)c(F)c(F)c(F)c1F	n	n	n	x	u	n
CNS(=O)(=O)Cc1ccc2[nH]cc(CCN(C)C)c2c1	5.8µM!	n	n	n	4.61µM!	n
COc1cccc(N2CCN(C(=O)CN3C(=O)NC4(CCCC4)C3=O)CC2)c1	n	n	n	n	n	n
Cc1cccc(C)c1C(O)c1ncc(-c2ccc(F)cc2)[nH]1 (stereo unspecified)	u	x	n	x	u	x
COc1ccc(-c2cc(=O)c3cc(OC)ccc3o2)cc1	n	n	n	n	n	n
Cc1csc(N/N=C/c2ccccn2)n1	0.58µM	n	n	n	0.46µM	n
O=C(NNc1c([N+](=O)[O-])cc(C(F)(F)F)cc1[N+](=O)[O-])c1ccco1	26µM	u	n	n	23µM	n
COc1ccc(CN2CCNC(=O)C2CC(=O)N(C)Cc2ccncn2)c(OC)c1 (stereo unspecified)	n	n	n	n	n	n
SMILES	DT40 TDP1 CPT	GCN5L2 inh	PLK1 PBD inh	TDP1 block	DT40 TDP1 no CPT	VDR inhibitor
O=C(NC(C(=O)N/N=C/c1cc([N+](=O)[O-])ccc1O)c1n[nH]c(=O)c2ccccc12)c1ccccc1 (stereo unspecified)	n	n	u	n[0.0935 µM]	u	n
Clc1nc(CN2CCCCC2)nc2sc3c(c12)CCC3	u	n	n	n	18µM	n
O=C(N/N=C/c1cccnc1)C12CC3CC(CC(C3)C1)C2	n	n	n	n	n	n
COC(=O)c1ccccc1NC(=O)CN1CCC(n2nnc3cc(C(F)(F)F)ccc32)CC1	n	n	n	n	n	n
COc1ccc(-n2c(=O)c3c4c(sc3n(Cc3ccc(C)cc3C)c2=O)CCC4)c(OC)c1	18.4µM	n	x	n	u	n
O=C1N=C(N2CCCCC2)S/C1=C\c1ccncc1	n	n	n	n	n	n
COc1ccc(C(=O)NC(=S)N2CC(C)OC(C)C2)cc1OC (stereo unspecified)	n	n	n	n	n	n
Cc1ccc2nc(-c3cccc(NC(=O)c4ccco4)c3)[nH]c2c1	u	n	n	n	n	n
CC1(C(=O)NCc2cccc3ccccc23)CCN1Cc1cccc2c1OCO2 (stereo unspecified)	23.1µM	x	n	x	14.6µM	x
COc1ccc(S(=O)(=O)N(C)C[C@H]2Oc3c(NC(=O)c4ccncc4)cccc3C(=O)N([C@H](C)CO)C[C@@H]2C)cc1	n	n	n	n	n	n
CCCCCCc1ccc(N2C[C@H](Cc3ccccc3)[C@@H](CC(=O)NCc3ccc(OC)cc3)C2=O)cc1	13µM	n	n	x	13µM	n
CCOc1ccc(CSC2=NCCN2)cc1Cl	u	n	n	n	15µM	n
Cc1cccc(C)c1NC(=S)N1CCC(c2ccccc2)C1 (stereo unspecified)	n	n	n	n	u	n
COc1cccc(C(=O)COc2cccc(NC(=O)c3cccc([N+](=O)[O-])c3)c2)c1	u	n	n	n	16.4µM	n
COc1ccc(-n2c(=O)c(-c3cc(F)cc(F)c3)nc3cncnc32)cc1	n	n	x	x	n	n
CC(=O)c1ccc(C(=O)N(Cc2cccnc2)c2nc3c(C)c(C)ccc3s2)cc1	23µM	n	x	n	16µM	n
Cn1cccc1Cc1nnc(SCC(=O)Nc2cccc(Cl)c2)n1-c1ccc(F)cc1	u	n	27µM	n	u	n
COc1ccc(-c2csc(NC(=O)CSc3nc(C)cs3)n2)cc1	n	x	n	x	u	n
COc1cc(/C=C2\SC(N3CCCCC3)=NC2=O)cc(OC)c1OC	20.6µM	u	n	x	11.6µM	n
CC(C)[C@H](CO)Nc1nc(Nc2ccc(Cl)c(C(=O)O)c2)c2ncn(C(C)C)c2n1	n	n	n	n	n	n
